In the supplement of paper PMC6522484:
± gives the standard deviation of the averaged measurements.

Tests used:
DLD1 [1] = experiment: cell viability (CellTiter-Glo) relative to plate median (fraction of plate median); higher = more viable cells; conditions: 5 µM; treatment time 24 h; reporter: 7TFP
Procedure, shortened: (§1)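 Colorectal cancer cell lines stably carrying lentiviral TCF/Wnt firefly luciferase reporters (7TFP or TCF4/Wnt) were plated in 384-well plates and, 24 h later, given library compounds at a final 5 µM for 24 h. Firefly luciferase or CellTiterGlo luminescence was read on parallel plates with a Tecan F500 reader. Each well's signal was normalised to the plate median in webcellHTS2 (additive, without log transformation). Values are the mean of two independent replicates.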

HCT116 = experiment: as above; conditions: 5 µM; treatment time 24 h; reporter: TCF4/Wnt
Procedure, shortened: as §1

SW480 [2] = experiment: as above; conditions: 5 µM; treatment time 24 h; reporter: 7TFP
Procedure, shortened: as §1

DLD1 [3] = experiment: TCF/Wnt firefly luciferase reporter signal relative to plate median (fraction of plate median); higher = higher Wnt reporter signal; conditions: 5 µM; treatment time 24 h; reporter: 7TFP
Procedure, shortened: as §1

SW480 [4] = experiment: as above; conditions: 5 µM; treatment time 24 h; reporter: 7TFP
Procedure, shortened: as §1

Row | SMILES | cell viability (DLD1 [1]) | cell viability (HCT116) | cell viability (SW480 [2]) | TCF/Wnt firefly luciferase reporter signal (DLD1 [3]) | TCF/Wnt firefly luciferase reporter signal (SW480 [4])
1 | O=c1ccn([C@@H]2O[C@H](COP(=O)(O)OP(=O)(O)OP(=O)(O)O)[C@@H](O)[C@H]2O)c(=O)[nH]1 | 0.986 ± 0.091 | 0.89 ± 0.016 | 1.04 ± 0.064 | 0.921 ± 0.27 | 0.958 ± 0.14
2 | CCCCC1C(=O)N(c2ccccc2)N(c2ccccc2)C1=O | 1.02 ± 0.063 | 0.987 ± 0.12 | 1.035 ± 0.0071 | 1.14 ± 0.085 | 1.01 ± 0.024
3 | COc1ccc(-c2cc(=O)c3c(O)cc(O[C@@H]4O[C@H](CO[C@@H]5O[C@@H](C)[C@H](O)[C@@H](O)[C@H]5O)[C@@H](O)[C@H](O)[C@H]4O)cc3o2)cc1O | 0.999 ± 0.03 | 1.06 ± 0.12 | 0.96 ± 0.013 | 1.06 ± 0.13 | 1.04 ± 0.021
4 | CCN(CC)CCCC(C)Nc1ccnc2cc(Cl)ccc12 (stereo not given) | 1.05 ± 0.096 | 1.04 ± 0.12 | 1.05 ± 0.028 | 0.974 ± 0.024 | 1.045 ± 0.0071
5 | O=C(Cn1ccnc1[N+](=O)[O-])NCCO | 0.992 ± 0.04 | 0.989 ± 0.1 | 0.9935 ± 0.0092 | 1.09 ± 0.17 | 1.02 ± 0.038
6 | C[C@H]1C[C@@H]2[C@H]([C@@H](O)C[C@@]3(C)[C@H]2CC[C@]3(O)C(=O)COC(=O)CCC(=O)O)[C@@]2(C)C=CC(=O)C=C12 | 0.918 ± 0.13 | 1.01 ± 0.018 | 0.921 ± 0.012 | 0.964 ± 0.044 | 0.997 ± 0.061
7 | Cn1cnc([N+](=O)[O-])c1Sc1ncnc2[nH]cnc12 | 0.95 ± 0.018 | 1.02 ± 0.054 | 1.13 ± 0.057 | 1.03 ± 0.078 | 0.965 ± 0.034
8 | COc1cc(NS(C)(=O)=O)ccc1Nc1c2ccccc2nc2ccccc12 | 1.11 ± 0.14 | 0.83 ± 0.09 | 1.03 ± 0.035 | 0.973 ± 0.053 | 0.841 ± 0.11
9 | CC(C)(Oc1ccc(Cl)cc1)C(=O)O | 1.04 ± 0.021 | 1.17 ± 0.057 | 1.035 ± 0.0071 | 1.07 ± 0.13 | 1.1 ± 0.057
10 | O=C(C=Cc1ccc(O)cc1)c1ccccc1O | 0.926 ± 0.089 | 0.881 ± 0.03 | 1.02 ± 0.028 | 1.06 ± 0.035 | 1.07 ± 0.092
11 | CCc1cn([C@H]2C[C@H](O)[C@@H](CO)O2)c(=O)[nH]c1=O | 0.9885 ± 0.0021 | 0.968 ± 0.073 | 1.01 ± 0.023 | 1.03 ± 0.14 | 1.08 ± 0.085
12 | C[C@H](CS)C(=O)N1CCC[C@H]1C(=O)O | 1.04 ± 0.097 | 1.02 ± 0.1 | 1.09 ± 0.014 | 1.04 ± 0.042 | 1.06 ± 0.021
13 | COc1cc([C@@H]2c3cc4c(cc3[C@@H](O[C@@H]3O[C@@H]5CO[C@@H](c6cccs6)O[C@H]5[C@H](O)[C@H]3O)[C@H]3COC(=O)[C@H]23)OCO4)cc(OC)c1O | 0.946 ± 0.047 | 0.747 ± 0.0014 | 0.952 ± 0.14 | 0.738 ± 0.032 | 0.868
14 | CC(=O)Oc1c(C)cccc1C(=O)O | 0.9705 ± 0.0064 | 0.966 ± 0.039 | 1.02 ± 0.063 | 0.884 ± 0.13 | 0.979 ± 0.087
15 | COc1cccc2c1C(=O)c1c(O)c3c(c(O)c1C2=O)C[C@@](O)(C(C)=O)C[C@@H]3O[C@H]1C[C@H](N)[C@H](O)[C@H](C)O1 | 0.958 ± 0.027 | 0.575 ± 0.037 | 1.03 ± 0.1 | 0.781 ± 0.21 | 0.564 ± 0.26
16 | O=C(O[C@@H]1Cc2c(O)cc(O)cc2O[C@@H]1c1cc(O)c(O)c(O)c1-c1c([C@H]2Oc3cc(O)cc(O)c3C[C@H]2OC(=O)c2cc(O)c(O)c(O)c2)cc(O)c(O)c1O)c1cc(O)c(O)c(O)c1 | 1.08 ± 0.05 | 1.15 ± 0.12 | 1.035 ± 0.0071 | 1.03 ± 0.11 | 1.01 ± 0.047
17 | O=C1CCC(N2C(=O)c3ccccc3C2=O)C(=O)N1 (stereo not given) | 0.939 ± 0.1 | 0.972 ± 0.04 | 0.953 ± 0.03 | 1.23 ± 0.16 | 0.887 ± 0.018
18 | C#CCN(C)Cc1ccccc1 | 0.947 ± 0.053 | 1.08 ± 0.042 | 0.943 ± 0.0099 | 1.14 ± 0.014 | 1.03 ± 0.05
19 | CC(=O)O[C@H]1C[C@@H](O)C(C)(C)[C@@H]2C[C@@H](OC(C)=O)[C@]3(C)[C@H](CC[C@@]4(C)[C@@H](c5ccoc5)OC(=O)[C@H]5O[C@@]534)[C@@]12C | 1.04 ± 0.069 | 0.947 ± 0.066 | 0.945 ± 0.016 | 1.04 ± 0.067 | 0.978 ± 0.011
20 | NC(CO)C(=O)NNCc1ccc(O)c(O)c1O (stereo not given) | 1.03 ± 0.028 | 1.07 ± 0.13 | 1.02 ± 0.021 | 1.07 ± 0.021 | 1.08 ± 0.021
21 | COC(=O)c1cc(O)c(=O)c2c(O)c(O)ccc2c1 | 0.982 ± 0.096 | 0.8955 ± 0.0021 | 0.997 ± 0.033 | 0.785 ± 0.037 | 0.951 ± 0.11
22 | CCCN(CCC)C(=O)C(CCC(=O)O)NC(=O)c1ccccc1 (stereo not given) | 0.921 ± 0.057 | 1.06 ± 0.035 | 0.904 ± 0.024 | 1.01 ± 0.024 | 1.06 ± 0.05
23 | CC(=O)OCC(=O)[C@@]12OC3(CCCC3)O[C@@H]1C[C@H]1[C@@H]3CCC4=CC(=O)C=C[C@]4(C)[C@@]3(F)[C@@H](O)C[C@@]12C | 0.985 ± 0.021 | 0.896 ± 0.16 | 0.965 ± 0.023 | 0.82 ± 0.093 | 0.771 ± 0.28
24 | O=C1[C@H](CC[C@H](O)c2ccc(F)cc2)[C@@H](c2ccc(O)cc2)N1c1ccc(F)cc1 | 0.828 ± 0.15 | 1.01 ± 0.063 | 0.961 ± 0.084 | 0.952 ± 0.17 | 0.919 ± 0.11
